Among all 310,000 compounds or so, about 14,000 (4.5%) showed an effect of 50% or more. Effects have a minus sign here. Shown is part of a subset that was picked to be rich in strong results.
Target: human ether-à-go-go-related gene (hERG) potassium channel (human, UniProt Q12809)
Assay: primary screen, population patch clamp on CHO cells stably expressing hERG; higher = less effect of the substance
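Further: peak tail current of the secondary pulse compared with the same well before compound.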

human ether-à-go-go-related gene (hERG) potassium channel, sequence (Q12809 whole entry, looked up): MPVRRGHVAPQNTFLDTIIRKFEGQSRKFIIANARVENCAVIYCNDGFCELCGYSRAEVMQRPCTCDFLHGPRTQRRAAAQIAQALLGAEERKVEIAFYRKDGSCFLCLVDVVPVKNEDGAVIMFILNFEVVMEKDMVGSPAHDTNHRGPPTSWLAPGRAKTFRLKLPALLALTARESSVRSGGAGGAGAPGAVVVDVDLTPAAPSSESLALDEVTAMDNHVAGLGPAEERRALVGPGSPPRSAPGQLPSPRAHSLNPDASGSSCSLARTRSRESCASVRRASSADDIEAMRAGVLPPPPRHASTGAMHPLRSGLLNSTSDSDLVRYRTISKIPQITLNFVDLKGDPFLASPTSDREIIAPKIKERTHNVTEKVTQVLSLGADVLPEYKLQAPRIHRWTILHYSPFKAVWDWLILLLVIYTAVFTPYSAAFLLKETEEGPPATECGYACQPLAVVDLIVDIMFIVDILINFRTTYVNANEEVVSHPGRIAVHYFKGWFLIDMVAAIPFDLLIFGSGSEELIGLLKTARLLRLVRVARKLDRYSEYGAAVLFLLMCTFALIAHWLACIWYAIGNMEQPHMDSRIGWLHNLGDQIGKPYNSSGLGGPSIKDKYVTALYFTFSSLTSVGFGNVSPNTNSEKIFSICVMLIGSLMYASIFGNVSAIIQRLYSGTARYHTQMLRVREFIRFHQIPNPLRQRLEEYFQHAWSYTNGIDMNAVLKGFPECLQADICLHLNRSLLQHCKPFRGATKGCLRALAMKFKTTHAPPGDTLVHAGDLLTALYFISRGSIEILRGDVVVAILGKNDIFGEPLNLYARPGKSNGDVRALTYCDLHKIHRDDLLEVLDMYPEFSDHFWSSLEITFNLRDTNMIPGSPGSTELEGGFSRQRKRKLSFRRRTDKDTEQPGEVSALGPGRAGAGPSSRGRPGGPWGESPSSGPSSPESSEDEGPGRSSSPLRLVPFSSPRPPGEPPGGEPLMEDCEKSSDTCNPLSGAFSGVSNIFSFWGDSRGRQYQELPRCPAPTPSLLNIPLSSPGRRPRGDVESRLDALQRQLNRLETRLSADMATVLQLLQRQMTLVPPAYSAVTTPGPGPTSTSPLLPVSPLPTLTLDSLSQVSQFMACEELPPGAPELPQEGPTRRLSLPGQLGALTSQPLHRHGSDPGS

| Structure (SMILES) | hERG current change (%, negative = inhibition) at 10uM [%] |
| --- | --- |
| O=C1C(C2=NC(c3ccccn3)C3C(=O)N(c4ccc(Cl)cc4Cl)C(=O)C23)=C(O)c2ccccc21 (centres unmarked) | -4.11 |
| COc1ccc(C(CNC(=O)Nc2ccccc2)N2CCN(C)CC2)cc1 (centres unmarked) | -12.8 |
| CCc1cccc(NC(=O)COC(=O)c2cc([N+](=O)[O-])ccc2N2CCOCC2)c1 | -7.99 |
| CN(C)CCCN(C(=O)c1ccco1)c1nc2ccc(Br)cc2s1.Cl | -71.8 |
| CCOC(=O)/C=C/C(=O)Nc1ccc(S(=O)(=O)N(C)c2ccccc2)cc1 | -2.23 |
| CCN(CC)CCCCN1c2ccccc2Sc2ccccc21.Cl | -61.7 |
| Cc1cccc(C2c3[nH]c4ccccc4c3CCN2Cc2cccn2-c2ncccn2)c1 (centres unmarked) | -77.8 |
| COc1ccc(C(=O)N2CCN(C3CCC(c4ccccc4)CC3)CC2)cc1OC (centres unmarked) | -69.9 |
| COc1cc(NC2c3ncccc3C(=O)N2Cc2ccco2)cc(OC)c1 (centres unmarked) | -0.0378 |
| Cc1ccc(NC(=O)Cn2cnc3ccccc32)cc1C | -3.44 |
| O=C(CN1CCN(c2ccccn2)CC1)Nc1ccc(F)c(F)c1 | -27.6 |
| CCOC(=O)c1c(NC(=O)CN2CCN(C(=O)c3ccco3)CC2)sc2c1CCCC2 | -8.72 |
| O=C(c1ccc(Br)c([N+](=O)[O-])c1)N1CCN(Cc2ccccc2)CC1 | -61.2 |
| Cc1cc2c(c(=O)n1CCCn1ccnc1)C(c1ccco1)C(C#N)=C(N)O2 (centres unmarked) | -3.23 |
| CC1(C)CC(=O)C(C=NCC2CCN(C(=S)Nc3cccc(Cl)c3)CC2)=C(O)C1 | -62.4 |
| COc1ccccc1N1CCN(C(=O)C2CC2)CC1 | 20 |
| Cc1ccc(N=CC2=C(O)CC(c3ccccc3Cl)CC2=O)cc1 (centres unmarked) | -6.91 |
| Cc1noc(C)c1COc1ccc(C(=O)OCC(=O)N2CC(=O)Nc3ccccc32)cc1 | 4.54 |
| COc1ccc(Cc2nc3ccc(C(=O)N4CCCCC4CCO)cc3o2)cc1 (centres unmarked) | 4.93 |
| CC(C)OCCCn1c(=NC(=O)c2cccs2)c(C#N)cc2c(=O)n3ccccc3nc21 | -77.6 |
| CC(C)C(=O)NC(=S)/C=C1/N(C)c2ccccc2C1(C)C | -1.42 |

| Structure (SMILES) | hERG current change (%, negative = inhibition) at 10uM [%] |
| --- | --- |
| COc1ccc2c(c1)c(/C=C/c1cc[n+](C)cc1)cn2C.[I-] | 12.9 |
| CCOC(=O)N1CCC(=NNc2ccnc3cc(Cl)ccc23)CC1 | -32.5 |
| O=[N+]([O-])c1ccccc1NCc1ccccc1Cl | -4.13 |
| COc1ccc(OCC(=O)N2CCCC(CO)(CCOc3ccccc3)C2)cc1 (centres unmarked) | -46.8 |
| CSc1nc([O-])cc(=O)n1-c1ccc(F)cc1.[K+] | 2.86 |
| C#C[C@]1(O)CC[C@H]2[C@@H]3CCC4=Cc5oncc5C[C@]4(C)[C@H]3CC[C@@]21C | -15.3 |
| Cc1c(C(=O)Nc2cccc(Cl)c2)cn2c(nc3ccccc32)c1C#N | 6.75 |
| COc1cccc(CN2CCC(C(=O)N3CCN(c4ccccc4F)CC3)CC2)c1OC.O=C(O)C(=O)O | -10.2 |
| COc1ccc(Cc2nnc(SCC(=O)NCc3ccco3)o2)cc1 | 8.75 |
| COc1cc(/C=C2/C(=N)N3N=C(CC(=O)N4CCOCC4)SC3=NC2=O)ccc1OC(C)c1ccccc1 (centres unmarked) | 11.7 |
| Br.O=C(CN1C2=NCCN2c2ccccc21)c1cccs1 | -31.3 |
| COc1cccc(NC(=O)c2ccc(S(=O)(=O)NCc3cccnc3)cc2)c1 | -0.62 |
| Cc1cccc(S(=O)(=O)NNC(=O)c2cc(-c3ccc(F)cc3)nc3ccccc23)c1 | 28.5 |
| CC(C)(C)CN1CCN(Cc2cccnc2)CC1CCO (centres unmarked) | 13.6 |
| CN(C1=NS(=O)(=O)c2ccccc21)c1ccc(OC(=O)c2ccncc2)cc1 | -9.07 |
| CCc1ccc(NC(=S)N(CCCN2CCN(C)CC2)Cc2cccs2)cc1 | -62.5 |
| Cc1cc(O)ccc1N/C=C(\C#N)c1nc2ccccc2o1 | 10.2 |
| COCCNS(=O)(=O)c1cc(C(=O)O)ccc1OC | 15.9 |
| O=C(CN(c1cccc([N+](=O)[O-])c1)S(=O)(=O)c1ccccc1)N1CCCCC1 | -24.8 |
| CCCCCSc1cc(OC)c(CCNC)cc1OC.O=C(O)/C=C\C(=O)O | -48.2 |

From PMC4336329 (PLoS ONE, 2015)
